Hits are enriched below; roughly 21% of the tested compounds scored in any of these assays.
Pf growth 48h: inhibits P. falciparum growth in the first generation, 48 h. P. falciparum luciferase growth in erythrocytes, 48 h. Potency, µM (series often up to 28.7 µM), usual class: inhibitors. actives 5.9% (n = 310,000). AID 504832
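Luciferase-expressing P. falciparum in infected erythrocytes (2% hematocrit, 0.1% parasitemia final) in RPMI 1640/0.5% Albumax were exposed to compound for 48 hours at 37 C, 5% CO2; growth read as luminescence.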
Pf growth 96h: P. falciparum growth inhibition at 96 hours; P. falciparum luciferase reporter growth, 96 h; Potency, µM (doses to about 28.7 µM), actives largely listed as inhibitors; actives 6.9% (n = 320,000)
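P. falciparum expressing integrated firefly luciferase, in erythrocytes at 2% hematocrit, 0.05% parasitemia, incubated with compounds 96 h at 37 C, 5% CO2. Growth inhibition read as loss of luminescence; two-generation exposure targets delayed-death apicoplast inhibitors.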
Cycloheximide cs: counter-screen hit for Shiga toxin inhibitors, cycloheximide; cell reporter, cycloheximide protein synthesis inhibition counterscreen; AID 2314; actives 12% (n = 300,000); max response, %; in the data active = max response mostly above about 13%, no sharp cut-off; inactive = mostly below about 14%; also: read at 38.3 µM for the half of the compounds with a filed dose
NS1 inh: influenza NS1 inhibition; Potency, µM (doses to about 46.1 µM); actives 0.4% (n = 270,000); AID 2326; calls by dose curve; also: actives are rising curves; nearly all actives have a fitted effect of over 50% in size
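OD600 was taken as the measure of yeast growth restored by compound in an NS1-expressing S. cerevisiae strain. Cells had been washed out of glucose medium and diluted 1:100 into galactose -URA medium, pH 6.0.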
Sm TGR block: S. mansoni TGR enzyme inhibition; Potency, µM (highest dose often 114 µM), most hits filed as inhibitors; actives 3% (n = 360,000); AID 485364; purified TGR, DTNB reduction, TNB absorbance 405 nm; also: nearly all actives have a fitted effect of over 60% in size
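Kinetic colorimetric format: TGR-catalysed, NADPH-driven DTNB reduction monitored via TNB absorbance. Enzyme dispensed at 20 nM; compound exposure 15 min at room temperature before reaction start.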
Shiga toxin inh: blocks Shiga toxin action in Vero cells | Vero cells, Shiga toxin protein synthesis inhibition reporter | inhibition, % at 38.7 µM | actives 9.2% (n = 290,000) | AID 2315; in the data active = inhibition mostly above about 28%, no sharp cut-off; inactive = mostly below about 43%
Hits are given with their value; . = inactive; ? = inconclusive; / = no result shown; + = active, no number; [ ] = remark or other dose. Unless noted, calls follow the shape of the dose curve; as a rule, active = well fitted curve in the direction sought with a large enough effect; inconclusive = small, poorly fitted or top-dose-only effect, or another doubt; inactive = no such curve, though single readings can be large; an effect the other way counts as inactive or inconclusive.

SMILES	Pf growth 48h	Pf growth 96h	Cycloheximide cs	NS1 inh	Sm TGR block	Shiga toxin inh
COc1cc(Cl)c(C)cc1NC(=O)c1cccc(OC)c1OC	?	?	29.6	.	/	.
COc1ccc(C(=O)O)cc1S(=O)(=O)Nc1ccc(C)cc1	.	.	.	/	.	.
O=C(Nc1nnc(SCc2ccc(F)cc2)s1)C1CC(=O)N(Cc2ccccc2)C1 (stereo unspecified)	.	7.4µM	.	.	.	.
O=C(CCl)Nc1cccc(Oc2cnccn2)c1	/	3.7µM	.	.	11µM	.
CCn1cc(C(=O)NCc2ccco2)c(=O)c2cc(F)c(N3CCN(C(=O)c4ccco4)CC3)cc21	7.4µM	.	.	.[9.22 µM]	20µM	.
COc1cc(SC)ccc1C(=O)NCCc1c[nH]c2ccccc12	.	.	27	.	.	.
O=C(CSc1nc(O)cc(=O)[nH]1)N1c2ccccc2CCc2ccccc21	.	?	.	.	.	.
CC[C@@H]1CC=C[C@H]2[C@H]1C(=O)N(Cc1ccccc1)[C@H]2c1cc(C)ccc1F	?	?	.	.	.	.
CCOC(=O)c1cccc(C2=CC(=O)C[C@H](c3ccc(OC)cc3)C2)c1	.	.	/	/	.	/
S=C(N/N=C/c1cccc2ccccc12)Nc1cccc(Cl)c1	?	2.94µM	.	?	.	.
O=C(Nc1ncccn1)c1cccc(F)c1	.	?	11	.	.	21
CCNC(=O)N(CCOC)CC1CCCN(C2Cc3ccccc3C2)C1 (stereo unspecified)	.	?	.	.	.	/
Cc1cc(C)cc(OCC(=O)N/N=C/c2ccco2)c1	.	.	.	.	.	.
COc1ccc(-c2nc3ccccn3c2Cl)cc1	.	.	41	.	.	.
O=C1c2ccccc2C(=O)N1CC(O)COc1ccccc1Cl (stereo unspecified)	.	.	44.7	.	.	91.1
Nc1c(S(=O)(=O)c2cccs2)c2nc3ccccc3nc2n1Cc1ccc2c(c1)OCO2	15µM	/	.	?	.	.
COc1ccccc1NS(=O)(=O)c1ccc(C)c(C(=O)NCCCN2CCCC2=O)c1	?	?	/	/	.	/
CCCCc1n(CC(=O)c2ccc(Cl)cc2)c2ccccc2[n+]1C	1.2µM	?	.	/	.	.
COc1ccc(NC(=O)CSc2nc(N)c3cc4c(nc3n2)CCCC4)cc1	.	.	47	?	.	61
CCN(C1CCS(=O)(=O)C1)S(=O)(=O)c1ccc(Cl)s1 (stereo unspecified)	.	.	/	/	.	/
COC1(C(F)(F)F)NC(=O)N(c2ccc(F)cc2)C1=O (stereo unspecified)	/	/	/	/	.	/
O=C(O)c1cc(NC(=O)c2ccco2)cc(NC(=O)c2ccco2)c1	.	?	.	.	.	.
CCOC(=O)c1ccc(Nc2ccc([N+](=O)[O-])cn2)cc1	.	?	31	.	.	+
O=C(CCSc1ccc(Cl)cc1)N1CCOCC1	.	.	29.0	.	.	53.0
O=C(NCCN1CCOCC1)c1cccc(S(=O)(=O)Nc2cc(Cl)ccc2Cl)c1	.	.	/	/	.	/
SMILES	Pf growth 48h	Pf growth 96h	Cycloheximide cs	NS1 inh	Sm TGR block	Shiga toxin inh
Nc1cc(=O)nc(SCC(=O)Nc2ccc(F)cc2)n1-c1ccccc1Cl	/	/	/	/	.	/
COc1ccc([C@H]2CC(=O)C=C(c3ccc(Cl)c(C(F)(F)F)c3)C2)cc1	.	?	/	/	.	/
CCOc1ccc(N2C(=O)C(CC(=O)Nc3ccc(F)cc3)N(Cc3ccccn3)C2=S)cc1 (stereo unspecified)	?	?	.	/	.	.
COc1ccc(C2c3ccc4ccccc4c3Oc3ncn(CCCN(C)C)c(=N)c32)cc1 (stereo unspecified)	1.7µM	1.7µM	.	.	.	.
COc1ccc(CCN2C(=S)NC3CC2(C)Oc2ccc([N+](=O)[O-])cc23)cc1OC (stereo unspecified)	/	12µM	.	.	.	.
Cc1ccc2c(c1)c1c(c(=O)n(-c3ccccc3C)c(=O)n1CC(=O)NCCC1=CCCCC1)n2C	/	/	/	/	.	/
O=S(=O)(Nc1ccc(F)cc1)c1ccc(NS(=O)(=O)c2cccs2)cc1	.	?	.	.	.	.
Cc1ncc(CSc2ccc(Cl)cc2)c(CO)c1O	/	.	.	.	?	.
Cc1ccc(C(=O)Nc2ccc(NC(=O)c3cccs3)cc2)cc1C	/	/	/	/	.	/
CCc1ccccc1Nc1cc(C(=O)NCCc2ccccc2)c2ccccc2n1	/	/	/	/	.	/
CCCOC(=O)c1c(NC(=O)CCCn2nc([N+](=O)[O-])c(Cl)c2C)sc(C(=O)OC)c1C	.	.	.	.	.	.
O=c1cc(Nc2ccc3c(c2)OCCO3)[nH]c(=O)n1Cc1ccc(F)cc1	.	.	29	.	.	49
O=C(c1cccc(N2C(=O)C3CC=CCC3C2=O)c1)N1CCN(c2ccccc2)CC1 (stereo unspecified)	12µM	?	.	.	.	.
Nc1c(C(=O)Nc2ccccc2Cl)nnn1-c1ccc2c(c1)OCCO2	.	?	33	.	.	65
Cc1cccc(NCc2ccccc2O)n1	?	.	.	.	.	.
NC(=O)c1ccccc1NC(=O)c1ccc2c(c1)OCO2	.	.	41	.	.	55
Cc1c(N(C(=O)CNC(=O)c2ccccc2)C2(C(=O)NC3CCCCC3)CCCCC2)c(=O)n(-c2ccccc2)n1C	5.86µM	?	.	/	.	.
O=c1cc(-c2ccc(O)cc2)oc2ccccc12	.	.	37	.	.	55
COc1ccc(NC(=O)CCCN2C(=O)CCn3nc(-c4cn(C)c5ccccc45)cc32)cc1	/	/	/	/	.	/
CC(=O)Nc1cccc(NC(=O)CCCC2CCCCC2)c1	?	?	.	.	.	.
COc1ccc(/C(N)=N/OC(=O)c2ccco2)cc1OC	.	?	39.4	/	.	113.4
Cc1cccc(C)c1NC(=O)CN(C)C(=O)c1ccc(COc2ccccc2)cc1	.	.	20	.	.	.
COc1ccc(C(=O)N2CCCC(c3ccccc3)C2)cc1 (stereo unspecified)	.	/	.	.	.	.
CCCN(CCC)C(C)C(=O)NCC1(c2ccccc2)CCCC1 (stereo unspecified)	.	.	.	.	.	.
O=C(Nc1cc(=O)[nH]c2nc(-c3ccc(Cl)cc3)nn12)c1ccccc1	0.586µM	0.329µM	.	.	.	.
SMILES	Pf growth 48h	Pf growth 96h	Cycloheximide cs	NS1 inh	Sm TGR block	Shiga toxin inh
COC(c1ccccc1)c1nnc(CCC(=O)N2CCN(Cc3cccs3)CC2)o1 (stereo unspecified)	?	.	.	.	.	.
COC(=O)[C@@H](NC(=O)N1CCN(C(=O)C2COc3ccccc3O2)CC1)C(C)C (stereo partly specified)	.	.	.	.	.	.
CCN1C(=O)c2ccccc2S(=O)(=O)c2ccc(C(=O)NCc3ccccc3OC)cc21	/	/	/	/	.	/
O=C(NCCSc1ncc(-c2ccc(F)cc2)[nH]1)c1ccc2c(c1)OCO2	.	.	/	/	.	/
O=C(Nc1ccc(NC(=O)c2ccc([N+](=O)[O-])cc2[N+](=O)[O-])cc1)c1ccco1	?	.	.	.	.	.
COc1cc(NS(=O)(=O)c2cn(C)cn2)cc(OC)c1OC	.	?	.	.	.	.
Cc1cc(N)c2cc(OCCOc3ccc4nc(C)cc(N)c4c3)ccc2n1	/	/	/	.	/	/
N#C/C(=C/c1ccc(N2CCCCC2)o1)C(=O)Nc1ccc(Cl)cc1	.	.	35	.	?	76

Assay outcomes deposited in PubChem BioAssay by National Center for Advancing Translational Sciences (NCATS).
